Assay outcomes deposited in PubChem by several laboratories.
PolyA inh – yeast polyadenylation inhibition; S. cerevisiae SKY197-pL101 polyadenylation reporter, beta-gal luminescence; efflux-impaired pdr1/pdr3 knockout yeast; score 100 = 6 SD above DMSO; activity score, % at 12 µM; 300,000 tested, 0.02% active; AID 1875;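 active = lowest replicate activity score at least 50, where 100 means six control SD above control mean; inconclusive = lowest score under 50 but half or more replicates reach 50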;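 also: yeast exposed to compound for 9 h at 30 °C; higher score means more reporter readthrough which indicates perturbed polyadenylation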
hcDAF12 agonist – activators of H. contortus DAF-12 nuclear receptor; activation, % at 6.8 µM; HEK293 hcDAF-12 lit1-tk-luc reporter, luminescence; 0% DMSO, 100% Δ7-dafachronic acid; 370,000 tested, 1.4% active; AID 652067;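 active = activation above the mean of all tested compounds plus 3 SD, cut at about 5.5% in these data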;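 also: 100% = response to 3 µM Δ7-dafachronic acid high control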
ssDAF-12 act – activators of S. stercoralis DAF-12 nuclear receptor; HEK293 ssDAF-12/GRIP1 lit1-tk-luc reporter, luminescence; % of 3 µM dafachronic acid response; activation, % at 6.8 µM; 370,000 tested, 1% active;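 active = activation above the mean over all tested compounds plus 3 SD, cut at about 0.9% in these data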;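 also: 0% = DMSO-only wells and 100% = 3 µM delta7-dafachronic acid wells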
DAX1 inh-1 – DAX1 (NR0B1) inhibition, primary screen; 370,000 tested, 1.1% active; inhibition, % at 6.8 µM; HEK293T StAR-luciferase reporter, SF-1/DAX-1 repression relief; AID 652010;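 active = inhibition above the mean over all tested compounds plus 3 SD, cut at about 3.6% in these data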;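 also: 0% = DAX-1 cells with DMSO and 100% = cells lacking DAX-1 with DMSO; higher inhibition means more luminescence from relief of DAX-1 repression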
DAX1 inh-2 – inhibitors of human orphan nuclear receptor DAX1 (NR0B1). HEK293 Gal4-DAX1 luciferase reporter, luminescence. inhibition, % at 6.75 µM. 340,000 tested, 0.99% active. P51843. AID 504766;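 active = inhibition above the mean over all tested compounds plus 3 SD, cut at about 4.2% in these data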;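 also: 0% = DAX1-transfected cells with DMSO and 100% = empty-vector control cells with DMSO; inhibition shows as a rise in luminescence from relieved DAX1 repression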
hgDAF-12 ag – hgDAF-12 agonism, primary luciferase screen; HEK293 GAL4-hgDAF12 UAS-luciferase reporter, agonist luminescence; normalized to butyrate control; activation, % at 6.8 µM; 370,000 tested, 1.8% active; AID 687014;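 active = activation above a cutoff set at the mean of all screened compounds plus 3 SD, cut at about 10% in these data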;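 also: 0% = DMSO wells and 100% = sodium butyrate wells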
hgDAF12 ag – hgDAF-12 agonism, confirmation assay. shares compounds with hgDAF-12 ag. HEK293 GAL4-hgDAF12 luciferase reporter, agonist mode; percent of butyrate response. activation, % at 6.8 µM. 3,300 tested, 80% active;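 active = mean activation over triplicate wells above the hit cutoff derived from the earlier primary screen, cut at about 11% in these data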;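 also: 0% = DMSO low control and 100% = 2 mM sodium butyrate high control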
LXRb DAF12 ctr – activates human LXR-beta, counter-screen for DAF-12 agonists | activation, % at 6.8 µM | HEK293 Gal4-LXR luciferase reporter, 24 h | 3,300 tested, under 10 active | shares compounds with hgDAF-12 ag;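 active = mean activation of the triplicate above a set limit carried over from the primary screen, none filed active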
Target sequence (P55055 whole entry, looked up, the tested form may be a part): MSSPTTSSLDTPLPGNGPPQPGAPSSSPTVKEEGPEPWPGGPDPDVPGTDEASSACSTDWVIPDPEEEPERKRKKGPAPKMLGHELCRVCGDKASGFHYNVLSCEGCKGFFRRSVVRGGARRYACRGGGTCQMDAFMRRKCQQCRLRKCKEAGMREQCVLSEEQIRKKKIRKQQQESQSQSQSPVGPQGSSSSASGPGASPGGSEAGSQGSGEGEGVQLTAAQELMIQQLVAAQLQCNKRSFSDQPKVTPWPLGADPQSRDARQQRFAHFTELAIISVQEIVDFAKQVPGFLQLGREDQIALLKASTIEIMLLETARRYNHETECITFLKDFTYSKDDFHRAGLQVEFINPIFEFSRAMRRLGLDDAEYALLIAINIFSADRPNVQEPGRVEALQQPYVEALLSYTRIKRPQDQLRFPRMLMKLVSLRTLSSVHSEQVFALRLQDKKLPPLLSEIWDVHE
Active calls of the source: *; ? = inconclusive; · = no result shown. Hits are enriched below; roughly 4.1% of the tested compounds scored in any of these assays.

SMILES | PolyA inh | hcDAF12 agonist | ssDAF-12 act | DAX1 inh-1 | DAX1 inh-2 | hgDAF-12 ag | hgDAF12 ag | LXRb DAF12 ctr
C#CCNC(=O)C[C@H]1C[C@@]2(C(=O)OC)C(=C[C@H](C(C)C)O[C@@H]2C2CC2)N(CCCCCCCC)C1=O | · | -3 | -1 | -2 | · | 14* | -1 | 0
O=C1C(Nc2ccccc2)=C2CCCC=C2N1c1ccccc1 | -2 | 5 | 0 | 4.2* | 2 | 14* | 3 | 0
O=C(Nc1nsc(-c2ccccc2)n1)c1ccc(F)cc1 | 10 | 3 | -1 | 3 | 3 | 16* | 10 | 0
COc1cccc(-c2nc(CS(=O)(=O)CC(=O)NC3CCCCC3C)c(C)o2)c1 (centres undefined) | -11 | 3 | -2 | 0 | 1 | 1 | · | ·
Cc1cc(Oc2cccnc2)ccc1NC(=O)Cc1c(C)[nH]c2ccccc12 | · | 1 | -1 | -1 | · | 1 | · | ·
Cc1cccc(S(=O)(=O)N(C)C[C@@H]2OCc3cn(nn3)CCCC(=O)N([C@H](C)CO)C[C@H]2C)c1 | · | 0 | 0 | 0 | 1 | 1 | · | ·
Nc1nnc(CC(=O)N/N=C/c2ccc(-c3cccc(C(=O)O)c3)o2)s1 | -1 | -1 | -1 | 2 | -1 | 14* | 3 | 0
COc1cccc(/C(O)=C2/C(=O)C(=O)N(CCCN3CCOCC3)C2c2ccncc2)c1 (centres undefined) | 13 | -2 | -1 | 0 | 0 | -1 | · | ·
O=C(OCc1ccccn1)c1ccc(COc2ccc3ccccc3c2)o1 | -5 | 4 | 0 | 3 | 2 | 14* | 11* | 0
Cc1ccc(S(=O)(=O)/N=C(/NNC(=O)c2cccc(Cl)c2)c2ccccc2)cc1 | -9 | 5 | 1 | 2 | 1 | 14* | 21* | 1
CC(=O)Oc1ccc(C(=O)[C@H]2[C@H]3C(=O)N(c4ccc(C)cc4)C(=O)[C@H]3[C@@H]3C=CC=NN32)cc1 | -9 | 5.9* | 0 | 2 | 0 | 16* | 8 | 0
N#Cc1c(N)[nH]c(C(=O)c2ccccc2)c1-c1ccc(Cl)cc1 | · | -1 | -1 | -2 | · | 2 | · | ·
CC(=O)Nc1c2c(nn1-c1ccccc1C)CSC2 | 9 | -1 | -1 | 2 | 0 | -1 | · | ·
Cc1cnc(NC(=O)Cc2ccc(Br)cc2)s1 | -35 | 0 | -1 | 0 | 0 | -2 | · | ·
O=C1C(Cl)=C(N2CCN(c3ccccc3[N+](=O)[O-])CC2)C(=O)c2ccccc21 | -34 | 1 | -1 | -2 | 1 | -4 | · | ·
O=S1(=O)CC2c3ccc(F)cc3CN2CN1Cc1ccc(F)cc1 (centres undefined) | · | 1 | 0 | 0 | · | 2 | · | ·
C/C(=N\NC(=O)c1nn(C)c(C)c1Br)c1ccc(NC(=O)c2ccc(C)s2)cc1 | 12 | 3 | 0 | 4 | 2 | 17* | 7 | 0
O=C(NCc1ccco1)c1cc(-c2ccccc2)on1 | 1 | 2 | 0 | 3 | 3 | 23* | 22* | 0
O=c1[nH]c(/C=C\c2cccc(F)c2)nc(O)c1[N+](=O)[O-] | -12 | 0 | -1 | 0 | 1 | 0 | · | ·
O=C(CCCN1C(=O)/C(=C/c2ccccc2Cl)SC1=S)Nc1cccnc1 | -22 | -1 | -1 | 0 | 0 | -2 | · | ·
COCCNC(=O)c1noc2c1CCc1cc(OC)ccc1-2 | -13 | 2 | 1 | 2 | 1 | 14* | 12* | 1
Cc1cccc(C(=O)Nc2sc3c(c2C#N)CCCCC3)c1 | 8 | 3 | 0 | 2 | 3 | 15* | 17* | 1
Cc1cc(C)n(-c2ccc(C(=O)Nc3nc4ccccc4s3)cc2)n1 | -3 | 2 | 0 | 2 | 2 | 9 | · | ·
COc1ccccc1/C=N/NC(=O)c1ccc(NC(=O)c2ccccc2Br)cc1 | -1 | -3 | -2 | 0 | -1 | 3 | · | ·
Cc1cccc(N(C(=O)Nc2ccccc2)C2=NCC(C)S2)c1 (centres undefined) | ? | 2 | -1 | 1 | 4 | 15* | 4 | 0
SMILES | PolyA inh | hcDAF12 agonist | ssDAF-12 act | DAX1 inh-1 | DAX1 inh-2 | hgDAF-12 ag | hgDAF12 ag | LXRb DAF12 ctr
O=C(O)CCCCN1C(=O)C=CC1=O | · | -2 | -1 | 0 | · | 0 | · | ·
O=C(/C=C/c1ccccc1)Nc1ccc(Cl)cn1 | 8 | 1 | -1 | 1 | -2 | 14* | 20* | 1
COc1ccc(C(=O)CC(=O)c2ccccc2O)cc1OC | 36 | 0 | -1 | 0 | 2 | 1 | · | ·
Clc1ccc(COn2nnc3ccccc32)c(Cl)c1 | -17 | 5 | 0 | 4.0* | 4.5* | 14* | 18* | 1
Cc1nc2cc(NCc3ccc(Cl)cc3)ccc2n1C | -21 | 4 | 1.6* | 4 | 4.7* | 14* | 14* | 1
Nc1ccccc1SCc1cn2cccnc2n1 | -7 | 4 | 0 | 1 | 2 | 14* | 4 | 0
CC(C)C[C@@H](CO)NS(=O)(=O)c1c(F)cccc1F | · | -1 | -1 | 0 | 1 | 0 | · | ·
O=C(COC(=O)Cn1[nH]c(=O)c2ccccc2c1=O)NNC(=O)c1ccccc1 | · | 2 | 0 | -1 | 0 | 1 | · | ·
COc1cc(C=Nn2c(-c3ccccc3F)n[nH]c2=S)ccc1OCc1ccccc1 | · | -3 | -1 | -1 | · | 3 | · | ·
O=C(Nc1ccc2oc(-c3ccccc3)nc2c1)c1ccco1 | 17 | 5 | 1.0* | 3 | 4 | 15* | 12* | 1
CC(=O)Nc1cc(F)c2c(c1F)Cc1cc(F)ccc1-2 | · | 3 | 0 | 2 | 3 | 16* | 12* | 0
Cc1ccc(C(=O)Nc2ccc([N+](=O)[O-])cn2)o1 | -4 | -1 | -1 | 1 | 0 | 14* | 7 | 0
Cc1ccc(NC(=O)CCl)cc1S(=O)(=O)N1CCCCCC1 | -14 | -1 | -1 | -2 | 0 | -11 | · | ·
CC(CCc1ccccc1)NC(=O)CNC(=O)c1ccccc1Br (centres undefined) | 8 | -1 | -1 | -1 | 1 | -2 | · | ·
CCc1cc(=O)oc2c3c(cc(OCC(=O)NC4CC4)c12)OC(C)(C)CC3 | 4 | -2 | -1 | -1 | 3 | -2 | · | ·
